According to the supplement of paper PMC4371806:
Over roughly 2,300 compounds, “plate-normalized OD600 growth (mean of duplicates)” has its median near 0.29; the lowest 2% begin near 0.22. This excerpt belongs to a sample that is enriched for the lowest values.

Tested on: Escherichia coli BW25113
Assay: plate-normalized OD600 growth (mean of duplicates) (OD600 (normalized)); higher = more growth (less inhibition)
Settings: 10 µM
Procedure: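 E. coli BW25113 in LB (100 µl, 96-well, no shaking) was exposed to 10 µM of each compound from a ~30,000-member library and grown at 37°C for 24 h or 15°C for 48 h, in duplicate. Growth was read as OD600 and the duplicate ODs were normalized across screening plates to correct plate-to-plate variation. Hits were >3σ below the mean OD600 at 15°C and <2σ below the mean at 37°C.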

| Compound | plate-normalized OD600 growth (temperature: 15°C, 48 h) | plate-normalized OD600 growth (temperature: 37°C, 24 h) |
| --- | --- | --- |
| COC(=O)CN1C(=O)C2(C(C#N)=C(N)Oc3n[nH]c(C)c32)c2ccccc21 (configuration not stated) | 0.207 | 0.65 |
| CCOC(=O)/C(C(C)=O)=C1/SCC(C)S1 (configuration not stated) | 0.235 | 0.609 |
| O=c1nc(-c2ccccc2)nc(-c2ccccc2)[nH]1 | 0.26 | 0.617 |
| Cc1nnsc1C(=O)Nc1ccc(CN2CCS(=O)(=O)CC2)cc1 | 0.244 | 0.614 |
| COc1ccc(C(=O)[C@@H]2[C@@H](c3cccs3)C(C#N)(C#N)[C@H]3C=Cc4ccccc4N23)cc1 | 0.251 | 0.63 |
| C/C(=N/OC(=O)c1ccc(Cl)cc1)c1ccc(F)cc1 | 0.236 | 0.601 |
| Cc1nnn(-c2nonc2N)c1C(=O)NNC(=O)c1ccc(Cl)c(Cl)c1 | 0.243 | 0.606 |
| O=C(COc1ccc(/C=N/NC(=O)CO)cc1)NCC1CCCO1 (configuration not stated) | 0.227 | 0.668 |
| CCC(C)(C)C1CCc2sc3nc[nH]c(=O)c3c2C1 (configuration not stated) | 0.248 | 0.626 |
| O=c1[nH]c2cccnc2[nH]c1=O | 0.233 | 0.617 |
| O=C(CNC(=O)C(c1ccccc1)c1ccccc1)N/N=C/c1ccc(-c2ccc(Cl)c(Cl)c2)o1 | 0.238 | 0.611 |
| O=C(O)c1ccc(Br)c(NC(=O)C2C3C=CC(C3)C2C(=O)O)c1 (configuration not stated) | 0.248 | 0.604 |
| O=C1CCc2cccc3cccc1c23 | 0.235 | 0.604 |
| COc1cc(C=NCc2ccco2)ccc1O | 0.242 | 0.622 |
| N=c1c(S(=O)(=O)c2ccccc2)c(N)c(CO)c2sc3ccccc3n12 | 0.236 | 0.601 |
| CC1(C)OC(=O)N(CCCCCCN2C(=O)OC(C)(C)C2(C)O)C1(C)O (configuration not stated) | 0.197 | 0.652 |

| Compound | plate-normalized OD600 growth (temperature: 15°C, 48 h) | plate-normalized OD600 growth (temperature: 37°C, 24 h) |
| --- | --- | --- |
| Nc1ccccc1C(=O)Nc1cc(C(=O)O)cc(C(=O)O)c1 | 0.232 | 0.625 |
| CC(=O)C1C(=O)CC(C)(O)C(C(C)=O)C1c1ccc(Br)cc1 (configuration not stated) | 0.25 | 0.616 |
| CC(C)(C)S(=O)(=O)/C(C#N)=C/N1CCCCC1 | 0.267 | 0.62 |
| CC12CCC(C1)C(C)(C)C2NC(=O)c1cccs1 (configuration not stated) | 0.26 | 0.639 |
| O=C1NC(=O)c2cc(-c3ccc([N+](=O)[O-])cc3)ccc21 | 0.241 | 0.631 |
| Cc1cc(C)c(C(=O)CSc2nc3ccccc3[nH]2)c(C)c1 | 0.213 | 0.626 |
| COCc1cc(C)c2c(n1)sc1c2nc(C)n2c3ccccc3nc12 | 0.244 | 0.619 |
| CCOC(=O)C(=CNNC(=O)c1ccccc1-n1cccc1)C(=O)OCC | 0.213 | 0.618 |
| COCc1cc(C)nc2sc(C(=O)OC)c(N)c12 | 0.243 | 0.626 |
| CN(C)N=Nc1ccc(S(=O)(=O)NC(=O)Cc2ccccc2)cc1 | 0.24 | 0.612 |
| O=C(Oc1ccc(N(C(=O)c2ccccc2)S(=O)(=O)c2cccs2)cc1)c1ccccc1 | 0.225 | 0.622 |
| Cc1ccc(NC(=O)CCN2CCN(c3ccccc3)CC2)cc1 | 0.26 | 0.612 |
| CCc1c(C)nc2[nH]nc(-c3ccccc3C)n2c1=O | 0.245 | 0.626 |
| N#CCS(=O)(=O)c1cccs1 | 0.217 | 0.626 |
| O=c1[nH]c(-c2cn[nH]c2-c2ccc(F)cc2)nc2sc3c(c12)CCCC3 | 0.237 | 0.637 |
